Screening results (PubChem BioAssay)
Hits are enriched below; roughly 1.1% of the tested compounds scored in any of these assays.
LmPK inhibitor: qHTS Assay for Inhibitors of Leishmania Mexicana Pyruvate Kinase (LmPK); AID 1721, 2009; 290,000 compounds, 0.37% hits; Potency, µM (titrated, usually from 57.5 µM), for the others: at the highest dose activity change, negative = inhibition, hits mostly inhibitors; purified LmPK, Kinase-Glo ATP luminescence, 1 h; Q27686; further: on the % scale 0 is the no-effect control and ±100 the full control effect
Target sequence (Q27686 whole entry, looked up): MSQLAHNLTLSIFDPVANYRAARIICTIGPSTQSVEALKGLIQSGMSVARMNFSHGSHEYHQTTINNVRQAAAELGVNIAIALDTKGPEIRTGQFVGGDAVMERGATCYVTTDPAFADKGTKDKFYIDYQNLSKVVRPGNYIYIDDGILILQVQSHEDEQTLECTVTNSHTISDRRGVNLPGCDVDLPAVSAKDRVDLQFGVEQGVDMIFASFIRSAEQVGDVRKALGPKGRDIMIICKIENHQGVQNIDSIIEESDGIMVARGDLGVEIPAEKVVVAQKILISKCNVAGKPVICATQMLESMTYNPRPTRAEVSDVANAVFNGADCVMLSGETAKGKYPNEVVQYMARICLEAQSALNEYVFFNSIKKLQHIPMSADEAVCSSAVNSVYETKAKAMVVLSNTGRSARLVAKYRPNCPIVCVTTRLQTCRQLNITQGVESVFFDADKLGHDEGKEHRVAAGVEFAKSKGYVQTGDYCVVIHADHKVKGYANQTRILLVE
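Pyruvate kinase activity monitored as ATP production (luciferase luminescence). Conditions: 0.1 nM enzyme, 0.5 mM PEP, 0.1 mM ADP, 1 h, RT; normalized against uninhibited and no-enzyme wells.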
SARS PLP yeast: qHTS of Yeast-based Assay for SARS-CoV PLP; Potency, µM (doses to about 32.9 µM), for inactives: top-dose activity, positive = growth rescue, actives largely listed as activators; 330,000 compounds, 0.19% hits; S. cerevisiae expressing SARS-CoV PLpro, growth rescue; calls by dose curve; further: 0% is about no effect; nearly all actives have a fitted effect of over 55% in size
RE007 growth inh: qHTS Assay for Inhibitors of the HIV-1 protein Vpr. Potency, µM (highest dose often 92.2 µM), for the others: at the highest dose activity change, negative = less growth, usual class: inhibitors. 360,000 compounds, 0.21% hits. S. pombe RE007 Vpr strain, BacTiter-Glo ATP luminescence, 24 h; active means well fitted falling curve with a large enough effect; inconclusive means small, poorly fitted or top-dose-only effect; inactive means no such curve, though single readings can be large or run the other way; further: on the % scale 0 is the no-effect control and ±100 the full control effect; nearly all actives have a fitted effect of over 50% in size
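Fission yeast RE007 carrying one integrated HIV-1 vpr copy, seeded at OD 0.01 in PMG+AL medium with 23 nL pinned compound. Grown 24 h at 30 degrees; viability read by BacTiter-Glo luminescence after 5 min.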
Tb PYK inh: qHTS of Trypanosoma Brucei Inhibitors | AID 624173, 2012 | TbPYK enzyme, Kinase-Glo Plus ATP luminescence, 45 min | Potency, µM (series often up to 76.8 µM), for the others: top-dose activity, negative = inhibition, most hits filed as inhibitors | 410,000 compounds, 0.12% hits | pyruvate kinase (Trypanosoma brucei), Q57TT1; further: on the % scale 0 is the no-effect control and ±100 the full control effect; nearly all actives have a fitted effect of over 50% in size
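ADP (130 uM final) triggers the TbPYK reaction after compound addition; incubation is 45 min at room temperature. Kinase-Glo Plus is then added and luminescence imaged. Normalized data are fitted to concentration-effect curves.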
Giardia FBPA inh-1: qHTS Assay for Inhibitors of Fructose-1,6-bisphosphate Aldolase from Giardia Lamblia. purified Giardia FBPA. 290,000 compounds, 0.71% hits. Potency, µM (top dose mostly 59.6 µM), inactives show at the top dose activity, negative = inhibition, most hits filed as inhibitors. A8B2U2; further: on the % scale 0 is the no-effect control and ±100 the full control effect; nearly all actives have a fitted effect of over 55% in size
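40 nM FBPA preincubated 10 min at RT with compound (up to 57.5 uM final), then substrate plus GAPDH/TPI/NAD/arsenate coupling and diaphorase/resazurin added. Fluorescence read after 20 min at RT, 525/598 nm.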
Giardia growth: qHTS Assay for Inhibitors of Fructose-1,6-bisphosphate Aldolase from Giardia Lamblia: Giardia lamblia growth inhibition | shares compounds with Giardia FBPA inh-1 | Giardia lamblia trophozoite growth inhibition | Potency, µM (highest dose often 57.5 µM), without a hit: at the top dose activity change, negative = inhibition, actives largely listed as inhibitors | 1,500 compounds, 5% hits | AID 2785, 2010;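 further: trophozoites exposed to compound for 48 h at 37 °C; on the % scale 0 is the no-effect control and ±100 the full control effect; nearly all actives have a fitted effect of over 70% in size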
Mammal cell tox: qHTS Assay for Inhibitors of Fructose-1,6-bisphosphate Aldolase from Giardia Lamblia: Mammalian cellular toxicity; shares compounds with Giardia FBPA inh-1; AID 2786, 2010; mammalian cell viability counter-screen, qHTS; Potency, µM (titrated, usually from 57.5 µM), for inactives: at the highest dose viability change, negative = toxicity, most hits filed as inhibitors; 1,500 compounds, 4% hits;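 further: Chinese hamster ovary cells used as mammalian cytotoxicity surrogate; viability measured as cellular ATP by luminescence; compound exposure lasted 48 h before reading; on the % scale 0 is the no-effect control and ±100 the full control effect; nearly all actives have a fitted effect of over 60% in size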
Giardia FBPA inh-2: qHTS Assay for Inhibitors of Fructose-1,6-bisphosphate Aldolase from Giardia Lamblia: Primary screen confirmation; shares compounds with Giardia FBPA inh-1; purified Giardia aldolase enzyme activity, qHTS; Potency, µM (series often up to 57.5 µM), inactives show at the top dose activity change, negative = inhibition, hits mostly inhibitors; 1,500 compounds, 5% hits; further: on the % scale 0 is the no-effect control and ±100 the full control effect; nearly all actives have a fitted effect of over 45% in size
Rabbit FBPA inh: qHTS Assay for Inhibitors of Fructose-1,6-bisphosphate Aldolase from Giardia Lamblia: Rabbit FBPA Selectivity; shares compounds with Giardia FBPA inh-1; Rabbit muscle FBPA enzyme inhibition, selectivity counter-screen; Potency, µM (highest dose often 57.5 µM), inactives show top-dose activity, negative = inhibition, hits mostly inhibitors; 1,500 compounds, 4% hits; further: on the % scale 0 is the no-effect control and ±100 the full control effect; nearly all actives have a fitted effect of over 60% in size
GAPDH counter: qHTS Assay for Inhibitors of Fructose-1,6-bisphosphate Aldolase from Giardia Lamblia: Coupling assay counterscreen confirmation. shares compounds with Giardia FBPA inh-1. AID 2795, 2010. Potency, µM (highest dose often 57.5 µM), inactives show at the top dose activity change, negative = inhibition, hits mostly inhibitors. 1,500 compounds, 6% hits. GAPDH coupling enzyme counterscreen, biochemical, qHTS; further: on the % scale 0 is the no-effect control and ±100 the full control effect; nearly all actives have a fitted effect of over 55% in size
* = called active by the depositor; [ ] = another dose, or the depositor's remark. Unless noted, the call rests on the fitted dose curve; in most records, active means well fitted curve in the direction sought with a large enough effect; inconclusive means small, poorly fitted or top-dose-only effect, or another doubt; inactive means no such curve, though single readings can be large; an effect the other way counts as inactive or inconclusive. Potency means the concentration at half of the fitted maximal effect.

O=C(NCc1ccccc1)c1ccc2c(c1)N(Cc1ccc(F)cc1)CCS2 was read as Tb PYK inh 5%.
`O=C(CSC1=Nc2ccccc2N=C(c2ccc(F)cc2)C1)NCc1ccc(Cl)cc1` gave Tb PYK inh -1%.
Screening COc1ccc(NC(=S)NC(=O)c2cccnc2)cc1 returned LmPK inhibitor 0%, SARS PLP yeast -5%, RE007 growth inh -4%, Tb PYK inh 1%, Giardia FBPA inh-1 7.9µM*, Giardia growth 22µM*, Mammal cell tox 5%, Giardia FBPA inh-2 6%, Rabbit FBPA inh 4% and GAPDH counter 4%.
For NNC(=S)NCc1ccco1 the results were LmPK inhibitor 2%, SARS PLP yeast 0%, RE007 growth inh -10%, Tb PYK inh -21%, Giardia FBPA inh-1 18µM*, Giardia growth -5%[10.4 µM], Mammal cell tox 0%, Giardia FBPA inh-2 2%, Rabbit FBPA inh 13% and GAPDH counter 4%.
`CCCCCC(=O)Nc1cc(N(C)C)nc2ccccc12` gave LmPK inhibitor 3%, SARS PLP yeast 1%, RE007 growth inh 4%, Tb PYK inh -6% and Giardia FBPA inh-1 7%.
CN1CCc2c1nc1ccccc1c2NC(=O)CN1CCCC1 was read as LmPK inhibitor -3%, SARS PLP yeast 1%, RE007 growth inh -1%, Tb PYK inh -15%, Giardia FBPA inh-1 18µM*, Giardia growth -4%[10.4 µM], Mammal cell tox -6%, Giardia FBPA inh-2 10%, Rabbit FBPA inh 3% and GAPDH counter 7%.
C[C@@H]1C[C@@H]2[C@H]3CCC4=CC(=O)C=C[C@]4(C)[C@]3(F)[C@@H](O)C[C@@]2(C)[C@@]1(O)C(=O)CO was read as Giardia FBPA inh-1 8%.
O=C(O)c1ccc(NC(=S)NC(=O)c2cccnc2)cc1 was read as LmPK inhibitor 1%, SARS PLP yeast 29%, RE007 growth inh -8%, Tb PYK inh -21%, Giardia FBPA inh-1 3.5µM*, Giardia growth -5%[38.3 µM], Mammal cell tox -14%, Giardia FBPA inh-2 8%, Rabbit FBPA inh 15% and GAPDH counter 8%.
For O=C(CCCCCNC(=O)c1ccccc1)N=Nc1c(O)[nH]c2c(Br)cc(Br)cc12 the results were LmPK inhibitor 3%, SARS PLP yeast -1% and Giardia FBPA inh-1 0%.
CC(C)(C)OC(=O)C[C@@H]1C/C=C\C[C@@H](CC(=O)N[C@@H](CO)Cc2ccccc2)C(=O)NC[C@@H](c2ccccc2)OC1=O was read as SARS PLP yeast 1%, RE007 growth inh -12% and Tb PYK inh -5%.
Screening Cc1nn(C)c(C(=O)NC(=S)Nc2ccc([N+](=O)[O-])cc2)c1Cl returned LmPK inhibitor 1%, SARS PLP yeast -3%, RE007 growth inh 7%, Tb PYK inh 1%, Giardia FBPA inh-1 13µM*, Giardia growth -1%[10.4 µM], Mammal cell tox -9%, Giardia FBPA inh-2 5%, Rabbit FBPA inh 7% and GAPDH counter 17%.
Screening Cc1ccc(C(=O)OCC(=O)Nc2ccc3c(c2)OCO3)o1 returned LmPK inhibitor 2%, SARS PLP yeast 3%, RE007 growth inh 14%, Tb PYK inh 3% and Giardia FBPA inh-1 4%.
CCN(C(=O)c1cc2c(=O)oc3ccc(C)cc3c2s1)c1ccccc1C was read as Tb PYK inh 12%.
For CCOC(=O)N1CCN(C(=S)NC(=O)c2ccc(F)c(F)c2)CC1 the results were LmPK inhibitor -13%, SARS PLP yeast 0%, RE007 growth inh -9%, Tb PYK inh -5%, Giardia FBPA inh-1 16µM*, Giardia growth 59%, Mammal cell tox -15%, Giardia FBPA inh-2 2%, Rabbit FBPA inh 6% and GAPDH counter 10%.
`COc1ccc(OC)c(CNc2ncc(-c3cccc([N+](=O)[O-])c3)n2C)c1` gave LmPK inhibitor -3%, SARS PLP yeast -6%, RE007 growth inh -2%, Tb PYK inh 19%, Giardia FBPA inh-1 28µM*, Giardia growth inconclusive, Mammal cell tox -3%, Giardia FBPA inh-2 -6%, Rabbit FBPA inh 1% and GAPDH counter 4%.
`COc1ccc(-c2cc(OC(=O)c3cccc(C)c3)c3c(C)oc(C)c3c(=O)c2)cc1` gave Tb PYK inh -6%.
For NC(=O)C(=O)NN=C1C2CC3CC(C2)CC1C3 the results were LmPK inhibitor -2%, SARS PLP yeast -6%, RE007 growth inh 3%, Tb PYK inh 2% and Giardia FBPA inh-1 -10%.
`COc1ccc(NC(=O)CN2C(=O)CCc3cc(S(=O)(=O)N4CCOCC4)ccc32)cc1Cl` gave Tb PYK inh 0%.
